This is part of a sample that, as a whole, favours compounds with a hit. Of some 83,000 tested, about 20% had one in any assay.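 96-well plates, one dose, 48 hours. Percent growth reported; active if below 10.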 Calls of active or inactive are those of the source.
How the values were obtained:
Test in all cases: NCI-60 one-dose screen, 48 h (100 = growth as untreated, 0 = no growth, -100 = all killed)
Details in all cases: 10 µM unless noted
HCT-15 colon = test system: HCT-15 colon
HT29 colon = test system: HT29 colon
SNB-75 CNS = test system: SNB-75 CNS
SNB-19 CNS = test system: SNB-19 CNS
U251 CNS = test system: U251 CNS
PC-3 prostate = test system: PC-3 prostate
SK-MEL-5 melanoma = test system: SK-MEL-5 melanoma
UACC-62 melanoma = test system: UACC-62 melanoma
LOX IMVI melanoma = test system: LOX IMVI melanoma
SK-MEL-28 melanoma = test system: SK-MEL-28 melanoma
SK-MEL-2 melanoma = test system: SK-MEL-2 melanoma
EKVX NSCLC = test system: EKVX NSCLC
SN12C renal = test system: SN12C renal
UO-31 renal = test system: UO-31 renal
TK-10 renal = test system: TK-10 renal
ACHN renal = test system: ACHN renal
CAKI-1 renal = test system: CAKI-1 renal
A498 renal = test system: A498 renal
CCRF-CEM leukemia = test system: CCRF-CEM leukemia
MOLT-4 leukemia = test system: MOLT-4 leukemia

Measured: growth

CC(C)(C)c1ccc(C(=O)Nc2sc3c(c2C#N)CCC(=O)C3)cc1
active: HCT-15 colon -18.5% | HT29 colon 5% | SNB-75 CNS -6.69% | PC-3 prostate 8.36% | SK-MEL-5 melanoma -69.8% | UACC-62 melanoma 9.35% | SN12C renal 9.18% | UO-31 renal -99% | ACHN renal -84% | CAKI-1 renal -74.4% | CCRF-CEM leukemia 8.53%
inactive: SNB-19 CNS 14.1% | U251 CNS 16.4% | LOX IMVI melanoma 10.5% | SK-MEL-28 melanoma 28.8% | SK-MEL-2 melanoma 12.8% | EKVX NSCLC 19.1% | TK-10 renal 24.3% | A498 renal 89.8% | MOLT-4 leukemia 10.6%

Cc1nc2ccccc2c(/C=C/c2ccc(Cl)cc2)c1C(=O)/C=C/c1ccccc1
inactive: SNB-75 CNS 39.7% | PC-3 prostate 23.3% | SK-MEL-5 melanoma 13.7% | EKVX NSCLC 31.5% | SN12C renal 20.6% | TK-10 renal 17.7% | A498 renal 44%
active: HCT-15 colon -30.3% | HT29 colon -15.7% | SNB-19 CNS -16.2% | U251 CNS -74.3% | UACC-62 melanoma 0.158% | LOX IMVI melanoma -85.3% | SK-MEL-28 melanoma 8.62% | SK-MEL-2 melanoma -14.1% | UO-31 renal -38% | ACHN renal 5.92% | CAKI-1 renal 4.04% | CCRF-CEM leukemia 6.45% | MOLT-4 leukemia 5.35%

COC(=O)[C@H](C)NC(=O)c1ccc(NC(=O)c2[nH]c(C)c(Cl)c2Cl)c(OCCN)c1
inactive: HCT-15 colon 99.9% | HT29 colon 109% | SNB-75 CNS 98.6% | SNB-19 CNS 101% | U251 CNS 110% | PC-3 prostate 98.5% | SK-MEL-5 melanoma 99.2% | UACC-62 melanoma 103% | LOX IMVI melanoma 96.2% | SK-MEL-28 melanoma 110% | SK-MEL-2 melanoma 121% | EKVX NSCLC 103% | SN12C renal 97.5% | UO-31 renal 98.2% | TK-10 renal 112% | ACHN renal 99% | CAKI-1 renal 96% | A498 renal 88.9% | CCRF-CEM leukemia 97.8% | MOLT-4 leukemia 91.2%

CN1CCN(Cc2ccc(NC(=O)c3cncc(C#Cc4c(N)ncc5c(F)cccc45)c3)cc2C(F)(F)F)CC1
active: HCT-15 colon -83.7% | HT29 colon -77.1% | SNB-75 CNS -81% | SNB-19 CNS -97% | U251 CNS -88.4% | PC-3 prostate -69.2% | SK-MEL-5 melanoma -87.2% | UACC-62 melanoma -93.3% | LOX IMVI melanoma -96.1% | SK-MEL-28 melanoma -86.5% | SK-MEL-2 melanoma -65.4% | SN12C renal -92.6% | UO-31 renal -86.2% | TK-10 renal -95.1% | ACHN renal -79% | CAKI-1 renal -70.4% | A498 renal -1.72% | CCRF-CEM leukemia -39.8% | MOLT-4 leukemia -72.4%
inactive: EKVX NSCLC 10.6%

Cc1c2ccncc2c(C)c2c1c1ccccc1n2CCCCCC(=O)O
inactive: HCT-15 colon 87.1% | HT29 colon 101% | SNB-75 CNS 82.8% | SNB-19 CNS 86.1% | U251 CNS 85.8% | PC-3 prostate 86.2% | SK-MEL-5 melanoma 89.8% | UACC-62 melanoma 85.2% | LOX IMVI melanoma 74.4% | SK-MEL-28 melanoma 113% | SK-MEL-2 melanoma 92.4% | EKVX NSCLC 90.3% | SN12C renal 94.2% | UO-31 renal 56.7% | TK-10 renal 128% | ACHN renal 82.9% | CAKI-1 renal 91.1% | A498 renal 52.8% | CCRF-CEM leukemia 94.1% | MOLT-4 leukemia 74.8%

O=C1N/C(=N/N=C(c2ccccc2)c2ccccc2)S/C1=C\c1ccc(Br)cc1
inactive: HCT-15 colon 97.8% | HT29 colon 81.8% | SNB-75 CNS 101% | SNB-19 CNS 100% | U251 CNS 91.3% | PC-3 prostate 89.8% | SK-MEL-5 melanoma 97.2% | UACC-62 melanoma 79.8% | LOX IMVI melanoma 98.5% | SK-MEL-28 melanoma 112% | SK-MEL-2 melanoma 96.7% | EKVX NSCLC 101% | SN12C renal 98% | UO-31 renal 73.1% | TK-10 renal 107% | ACHN renal 97.7% | CAKI-1 renal 77.2% | A498 renal 89.2% | CCRF-CEM leukemia 84.4% | MOLT-4 leukemia 106%

CCN1C(=O)N(CC)C2C1NN=c1s/c(=C\c3ccc(F)cc3)c(=O)n12 (stereo not given)
active: HT29 colon 3.48% | SNB-75 CNS -1.81% | U251 CNS 9.98% | CCRF-CEM leukemia 4.82%
inactive: HCT-15 colon 13.9% | SNB-19 CNS 28% | PC-3 prostate 25.4% | SK-MEL-5 melanoma 16.8% | UACC-62 melanoma 28.8% | LOX IMVI melanoma 20% | SK-MEL-28 melanoma 63% | SK-MEL-2 melanoma 55.3% | EKVX NSCLC 56.3% | SN12C renal 31.5% | UO-31 renal 41.7% | TK-10 renal 64.8% | ACHN renal 35.2% | CAKI-1 renal 33% | A498 renal 23.4% | MOLT-4 leukemia 14.3%

Oc1ccc(C2OCCO2)c2cccnc12
inactive: HCT-15 colon 32% | HT29 colon 78.3% | SNB-75 CNS 80.6% | SNB-19 CNS 64.4% | U251 CNS 27.4% | PC-3 prostate 32% | SK-MEL-5 melanoma 48.4% | UACC-62 melanoma 51.4% | LOX IMVI melanoma 38.4% | SK-MEL-28 melanoma 63.4% | SK-MEL-2 melanoma 70.4% | EKVX NSCLC 78.4% | SN12C renal 49.1% | UO-31 renal 45% | TK-10 renal 95.5% | ACHN renal 67.5% | CAKI-1 renal 105% | A498 renal 88.2% | CCRF-CEM leukemia 13.5% | MOLT-4 leukemia 20.5%

C=C(C)[C@@H]1CC[C@]2(C(=O)NC(C)=O)CC[C@]3(C)[C@H](CC[C@@H]4[C@@]5(C)CCCNC(C)(C)[C@@H]5CC[C@]43C)[C@@H]12
inactive: SNB-75 CNS 52% | SNB-19 CNS 58.3% | PC-3 prostate 27.4% | UACC-62 melanoma 81.6% | EKVX NSCLC 68.8% | SN12C renal 22.2% | UO-31 renal 49.7% | TK-10 renal 10.6% | CAKI-1 renal 71.8% | A498 renal 88.6%
active: HCT-15 colon -33.2% | HT29 colon -5.24% | U251 CNS -41.6% | SK-MEL-5 melanoma -94.5% | LOX IMVI melanoma -81.8% | SK-MEL-28 melanoma -88.4% | SK-MEL-2 melanoma -34.6% | ACHN renal -30.1% | CCRF-CEM leukemia 1.24% | MOLT-4 leukemia -13.1%

Oc1ccc(C(c2ccc(O)cc2)c2ccc(Cl)cn2)cc1
inactive: HCT-15 colon 23.2% | HT29 colon 47.9% | SNB-19 CNS 71.9% | U251 CNS 97% | SK-MEL-5 melanoma 96.5% | UACC-62 melanoma 39.3% | SK-MEL-28 melanoma 112% | SK-MEL-2 melanoma 72.7% | EKVX NSCLC 15.8% | UO-31 renal 64.8% | ACHN renal 15.7% | CAKI-1 renal 73.5% | CCRF-CEM leukemia 70.2% | MOLT-4 leukemia 98.3%
active: SNB-75 CNS -32.5% | PC-3 prostate -32.2% | LOX IMVI melanoma -42.6% | SN12C renal 6.15% | TK-10 renal -3.31% | A498 renal -1.72%

CC/C(=C(/c1ccc(Cl)cc1)c1ccc(OCCN2CCCCCC2)cc1)c1ccccc1
inactive: HCT-15 colon 35.3% | HT29 colon 17% | SNB-75 CNS 107% | SNB-19 CNS 83% | U251 CNS 62.4% | PC-3 prostate 63.3% | SK-MEL-5 melanoma 79.6% | UACC-62 melanoma 87% | LOX IMVI melanoma 68.5% | SK-MEL-28 melanoma 95.7% | SK-MEL-2 melanoma 98.7% | EKVX NSCLC 85% | SN12C renal 77% | UO-31 renal 61.8% | TK-10 renal 102% | ACHN renal 103% | CAKI-1 renal 85.1% | A498 renal 80.2% | CCRF-CEM leukemia 44.3% | MOLT-4 leukemia 68.8%

CCCCCCCCNC(=O)[C@@H](N)CSCOC(C)=O
inactive: HCT-15 colon 99.5% | HT29 colon 89.4% | SNB-19 CNS 90.8% | U251 CNS 102% | PC-3 prostate 75.9% | SK-MEL-5 melanoma 48.7% | UACC-62 melanoma 70% | LOX IMVI melanoma 44.4% | SK-MEL-28 melanoma 99.6% | SK-MEL-2 melanoma 89.1% | EKVX NSCLC 111% | SN12C renal 91.7% | UO-31 renal 94.9% | TK-10 renal 105% | ACHN renal 100% | CAKI-1 renal 107% | A498 renal 63% | CCRF-CEM leukemia 45.7% | MOLT-4 leukemia 90.4%
active: SNB-75 CNS -17.3%

Cc1cccc(CN(Nc2ccccc2)c2ccccc2)n1
inactive: HCT-15 colon 92.1% | HT29 colon 96.3% | SNB-75 CNS 93.1% | SNB-19 CNS 106% | U251 CNS 91.4% | PC-3 prostate 85.7% | SK-MEL-5 melanoma 97.9% | UACC-62 melanoma 96.3% | LOX IMVI melanoma 98.5% | SK-MEL-28 melanoma 98.7% | SK-MEL-2 melanoma 115% | EKVX NSCLC 79.4% | SN12C renal 97.8% | UO-31 renal 91.8% | TK-10 renal 108% | ACHN renal 102% | CAKI-1 renal 87.3% | A498 renal 98% | CCRF-CEM leukemia 91.2% | MOLT-4 leukemia 91.1%

CCC(C)C(N)C(=O)NC(CC(C)C)C(=O)N1CCCC1C(=O)NC(Cc1c[nH]c2ccccc12)C(=O)NC(CCCCN)C(=O)NC(Cc1c[nH]c2ccccc12)C(=O)N1CCCC1C(=O)NC(Cc1c[nH]c2ccccc12)C(=O)NC(Cc1c[nH]c2ccccc12)C(=O)N1CCCC1C(=O)NC(Cc1c[nH]c2ccccc12)C(=O)NC(CCCNC(=N)N)C(=O)NC(CCCNC(=N)N)C(N)=O (stereo not given)
inactive: HCT-15 colon 106% | HT29 colon 83.5% | SNB-75 CNS 105% | SNB-19 CNS 106% | U251 CNS 112% | PC-3 prostate 91.7% | SK-MEL-5 melanoma 104% | UACC-62 melanoma 102% | LOX IMVI melanoma 98.5% | SK-MEL-28 melanoma 114% | SK-MEL-2 melanoma 108% | EKVX NSCLC 104% | SN12C renal 101% | UO-31 renal 68.1% | TK-10 renal 124% | ACHN renal 98% | CAKI-1 renal 90.4% | A498 renal 130%
active: CCRF-CEM leukemia -58.7% | MOLT-4 leukemia -28.2%

C=C(C)Cn1c(SCC(=O)c2cccs2)nc2sc3c(c2c1=O)CCCC3
inactive: HCT-15 colon 22.7% | HT29 colon 38.9% | SNB-75 CNS 62.6% | SNB-19 CNS 45.1% | U251 CNS 36.3% | PC-3 prostate 48.6% | SK-MEL-5 melanoma 36.4% | UACC-62 melanoma 44.8% | SK-MEL-28 melanoma 55.3% | SK-MEL-2 melanoma 92.3% | EKVX NSCLC 77.1% | SN12C renal 64.5% | UO-31 renal 58.6% | TK-10 renal 87.5% | ACHN renal 44.3% | CAKI-1 renal 53.8% | A498 renal 72.1% | CCRF-CEM leukemia 40% | MOLT-4 leukemia 41.9%
active: LOX IMVI melanoma 4.51%

Source: PubChem BioAssay (NCI)
